Results reported in PubChem BioAssay (NCI).
Compounds without any hit were thinned out: in the full panel of roughly 79,000, 15% have a hit. A number with no mark means an inactive call. The source made the active and inactive calls. Cut-off read from the data, not from the text of the source: active = growth inhibition above about 70%; inactive = the rest.

What was measured:
[1] = NCI Yeast Anticancer Drug Screen. Data for the rad50 strain (AID 155);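 note: 0% = growth of vehicle-only cultures of the same strain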; conditions: S. cerevisiae rad50 strain growth inhibition, hits give high values
Summary of the method: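 Growth of the mutant yeast was measured after compound exposure and referenced to vehicle-treated cultures.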

[2] = NCI Yeast Anticancer Drug Screen. Data for the mec2-1 strain (AID 157); conditions: S. cerevisiae mec2-1 strain, hits give high values
Summary of the method: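 mec2-1 yeast strain, carrying an alteration in DNA damage repair or cell cycle control, was exposed to compounds; growth inhibition was measured relative to vehicle-treated controls.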

[3] = NCI Yeast Anticancer Drug Screen. Data for the sgs1 mgt1 strain (AID 161);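 note: 0% = growth of cultures given vehicle only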; conditions: S. cerevisiae sgs1 mgt1 strain, hits give high values
Summary of the method: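 Compounds are added to genetically altered yeast, and growth is compared with cultures given vehicle alone to give percent inhibition.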

[4] = NCI Yeast Anticancer Drug Screen. Data for the cln2 rad14 strain (AID 165);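 note: 0% = growth equal to vehicle treated cultures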; conditions: S. cerevisiae cln2 rad14 strain, hits give high values
Summary of the method: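 Yeast carrying cln2 and rad14 alterations (cell cycle control and DNA damage repair) were exposed to compounds. Growth inhibition was measured against vehicle-treated controls.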

[5] = NCI Yeast Anticancer Drug Screen. Data for the bub3 strain (AID 167); conditions: S. cerevisiae bub3 mutant strain, hits give high values
Summary of the method: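 Whole-cell yeast assay. The mutant strain was incubated with compounds, and growth inhibition was determined by comparison with vehicle-treated cells.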

[6] = NCI Yeast Anticancer Drug Screen. Data for the mlh1 rad18 strain (AID 175); conditions: S. cerevisiae mlh1 rad18 strain growth inhibition, hits give high values
Summary of the method: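 Growth inhibition of the yeast strain was measured after compound exposure and expressed relative to vehicle-treated controls. The strain carries defined defects in DNA damage repair.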

[7] = at 5.0 µM (retest, dose inferred, filed as 0.5)
[8] = at 50.0 µM (retest, dose inferred, filed as 5.0)

Row | SMILES | growth inhibition [1, 7] | growth inhibition [1, 8] | growth inhibition ([1]; at 50.0 µM) | growth inhibition [2, 7] | growth inhibition [2, 8] | growth inhibition ([2]; at 50.0 µM) | growth inhibition [3, 7] | growth inhibition [3, 8] | growth inhibition ([3]; at 50.0 µM) | growth inhibition [4, 7] | growth inhibition [4, 8] | growth inhibition ([4]; at 50.0 µM) | growth inhibition [5, 7] | growth inhibition [5, 8] | growth inhibition ([5]; at 50.0 µM) | growth inhibition [6, 7] | growth inhibition [6, 8] | growth inhibition ([6]; at 50.0 µM)
1 | Cc1ccc(O)c(-c2cscn2)c1 | 49% | 68% | 62.6% | 39% | 60% | 6.95% | 15% | 22% | 55.5% | 65% | 72% (active) | 31.5% | 46% | 50% | 48.5% | 47% | 59% | 85.7% (active)
2 | CC(O[Si](c1ccccc1)(c1ccccc1)C(C)(C)C)[C@H](NC(=O)OC(C)(C)C)C(=O)O[Si](c1ccccc1)(c1ccccc1)C(C)(C)C (stereo partly specified) | 91% (active) | 99% (active) | 89.9% (active) | 88% (active) | 99% (active) | 92.9% (active) | 96% (active) | 100% (active) | 92.8% (active) | 93% (active) | 99% (active) | 91.2% (active) | 71% (active) | 84% (active) | 91.3% (active) | 93% (active) | 99% (active) | 89% (active)
3 | S=C(N/N=C/c1ccccn1)N1CCCCC1 | 99% (active) | 98% (active) | 89.3% (active) | 97% (active) | 99% (active) | 92.4% (active) | 98% (active) | 97% (active) | 91.8% (active) | 96% (active) | 99% (active) | 93% (active) | 98% (active) | 100% (active) | 92% (active) | 98% (active) | 99% (active) | 89.5% (active)
4 | c1ccc(-c2cc(-c3cc(-c4ccccn4)[nH]n3)n[nH]2)nc1 | 5% | 4% | 17.2% | 0% | -11% | 0.75% | 0% | 18% | 23.5% | -1% | -16% | 9.05% | 4% | 7% | 3.4% | -5% | 4% | 19.6%
5 | COc1ccc(-c2c3ccccc3[n+](-c3ccccc3)c3ccccc23)cc1 | 98% (active) | 99% (active) | 99.6% (active) | 99% (active) | 100% (active) | 99.5% (active) | 99% (active) | 100% (active) | 99.5% (active) | 96% (active) | 99% (active) | 99.2% (active) | 99% (active) | 99% (active) | 99.2% (active) | 99% (active) | 99% (active) | 99.3% (active)
6 | CS(=O)(=O)OCCN(CCOS(C)(=O)=O)c1ccc(C=Nc2ccc(-c3csc(-c4ccc(Br)cc4)n3)cc2)c(Cl)c1 | 0% | 71% (active) | 71.7% (active) | -4% | 51% | 56.2% | 1% | 83% (active) | 92.3% (active) | -10% | 68% | 46.3% | 3% | 87% (active) | 80.1% (active) | 0% | 76% (active) | 90.7% (active)
7 | CC(C)c1ccc(C2C3=C(N=C4SCC(=O)N42)C(=O)c2ccccc23)cc1 (stereo unspecified) | 7% | -6% | 86.7% (active) | -20% | 3% | 68.2% | -6% | 5% | 89.2% (active) | -31% | 8% | 83% (active) | -41% | 41% | 80.3% (active) | -39% | 2% | 42.2%
